Screens as filed in PubChem BioAssay.
TDP43 rescue = qHTS of TDP-43 Inhibitors; TDP-43 expressing yeast growth rescue, BacTiter-Glo, 24 h; Potency, µM (doses to about 46.1 µM), inactives show top-dose growth rescue (activation), actives largely listed as activators; actives 1.8% (n = 410,000); further: % of control where 0% means no effect; nearly all actives have a fitted effect of over 50% in size
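Luminescence from BacTiter-Glo reports growth of TDP-43-expressing yeast after 24 hr at 30 deg C with compound. Cells were raffinose-pregrown to mid-log, then seeded in galactose medium at OD600=0.02.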
aSyn yeast inh = qHTS of alpha-syn Inhibitors | Potency, µM (doses to about 46.1 µM), without a hit: at the top dose growth rescue (activation), actives largely listed as activators | Yeast expressing alpha-synuclein, growth rescue, BacTiter-Glo, 24 h | AID 652106, 2013 | actives 0.14% (n = 370,000); further: % of control where 0% means no effect; nearly all actives have a fitted effect of over 65% in size
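Screening used galactose-induced yeast with toxic alpha-synuclein levels, exposed to compound for 24 hr at 30 deg C. Cell growth, read with BacTiter-Glo luminescence, gave the measured signal.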
Abeta rescue = qHTS for compounds that reverse cellular toxicity of Amyloid beta (A-beta) peptide in yeast: Primary Screen; yeast expressing A-beta42, growth rescue, OD600, 48 h; response scale: 0% DMSO, 100% iron-clioquinol control; Potency, µM (doses to about 46.1 µM), usual class: activators; actives 0.063% (n = 410,000); AID 1347071, 2019; further: nearly all actives have a fitted effect of over 55% in size
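Yeast A-beta toxicity model in growth medium with pinned compounds, 48 h at 30 C; growth read as absorbance at 600 nm. Normalized to FeCl3/clioquinol equimolar mix (positive) and DMSO (negative).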
FUS yeast rescue = qHTS for Suppressors of FUS Proteinopathy: Primary screen using FUS-linked yeast assay | S. cerevisiae FUS-expressing, growth rescue, OD600, 24 h | Potency, µM (top dose mostly 76.6 µM), most hits filed as activators | actives 0.24% (n = 390,000) | AID 1347120, 2019;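 further: plate controls were DMSO vehicle for no effect and reference control for full effect; nearly all actives have a fitted effect of over 55% in size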
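Cultures pregrown in 2.5% raffinose medium are shifted to minimal medium containing 2% galactose to express toxic FUS. Compounds are tested at several concentrations. After 24hr at 30C, growth is quantified at 600 nm absorbance.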
The depositor's hits bear a star; i = inactive; ? = inconclusive; / = not tested or not shown; [ ] = remark or other dose. Most compounds without a hit are left out; they make up all but 2.1% or so of the library. The call rests on the fitted dose curve; in most records, active means well fitted curve in the direction sought with a large enough effect; inconclusive means small, poorly fitted or top-dose-only effect, or another doubt; inactive means no such curve, though single readings can be large; an effect the other way counts as inactive or inconclusive. Potency means the concentration at half of the fitted maximal effect.

SMILES | TDP43 rescue | aSyn yeast inh | Abeta rescue | FUS yeast rescue
CC1=C(C(=O)OCc2ccccc2)C(c2ccccc2Cl)NC(=O)N1CCCCCC(=O)O (configuration not stated) | 35µM* | -3% | i | i
CCOc1ccccc1C(=O)Nc1cccc2ccccc12 | ? | 4% | i | i
CC1(C(=O)NS(=O)(=O)c2ccc(Br)cc2)CCN1C(=O)CC1CCCCC1 (configuration not stated) | -1% | 4% | i | i
O=C1CC(SCc2nc3ccccc3[nH]2)C(=O)N1c1ccc(F)c(Cl)c1 (configuration not stated) | 13µM* | / | i | i
Clc1nnc(NC2CCCCC2)c(Cl)c1Cl | 22µM* | ? | i | i
CC1(C(=O)NCc2cccc(C(F)(F)F)c2)CCN1Cc1ccc(-c2ccccc2)o1 (configuration not stated) | -26% | 20µM* | i | i
CCOC(=O)[C@H]1[C@H]2COc3ccc(OC)cc3[C@@H]2N2C(=O)CN(CCc3c[nH]c4ccccc34)C(=O)[C@@]12C | 1% | 2% | i | ?
Cc1ccc(Cl)cc1N1CCN(C(=O)c2nn(C)c3c2CS(=O)(=O)c2ccccc2-3)CC1 | 8% | / | i | ?
Brc1ccsc1/C=N/Nc1ccccc1 | 10µM* | -2% | i | i
CCCn1c(SCC(=O)Nc2ccc3c(c2)OCCO3)nnc1-c1ccco1 | 10% | 1% | i | i
COc1cccc(NC(=O)COC(=O)/C=C/c2c(C)nn(-c3ccccc3)c2C)c1 | 20µM* | -17% | i | i
CCN(CC)c1nc(-c2ccccc2Cl)c2cc(Br)ccc2n1 | 28% | / | i | i
CC(=O)C1C(c2ccc(C)cc2)c2c(noc2C)CC1(C)O (configuration not stated) | 18% | 11% | i | i
COc1cc(OC)cc(C(=O)NC(=S)NNC(=O)[C@H]2C[C@@H]2c2ccccc2)c1 | 23% | 19% | ? | i
COc1ccc(Cl)cc1S(=O)(=O)Nc1noc2ccccc12 | 10µM* | -13% | i | i
COc1ccc(/C=C2\COc3ccccc3C2=O)cc1OC | 2.8µM* | 23% | i | i
N#Cc1c(N)nc2c(c1-c1ccco1)CCCCC2 | -15% | -23% | i | i
c1cn(-c2ccc(-c3ccnc4ncnn34)cc2)cn1 | -7%[9.22 µM] | 0% | i | i
CCOC(=O)CSc1nnc2c3ccccc3n(C)c2n1 | 13µM* | -1% | i | i
Cc1ccc(S(=O)(=O)N2CCOCC2)cc1NC(=O)COC(=O)c1ccc2c(c1)OCCO2 | / | 0% | i | i
Cc1cccc(S(=O)(=O)Nc2nc3ccccc3nc2Nc2cccc(C(=O)O)c2)c1 | 7% | 6% | i | i
CCOc1ccc(CCNC(=O)c2c(C)oc3ncn(CC(C)C)c(=O)c23)cc1 | 20µM* | / | i | i
COc1ccc([C@@H]2[C@@H]3C(=O)N(C(C)(C)C)C(=O)[C@@H]3[C@]3(Cc4ccccc4)C(=O)N(c4ccc(Br)cc4)C(=O)N23)cc1 | -14% | -1% | i | i
COc1ccc2cc(C3=CCCC3(C)C(=O)O)ccc2c1 (configuration not stated) | 3.5µM* | -38% | i | i
O=C(CSC1=NNC(c2ccccn2)S1)Nc1ccc(C(F)(F)F)cc1 (configuration not stated) | 15% | 7.9µM* | ? | i
SMILES | TDP43 rescue | aSyn yeast inh | Abeta rescue | FUS yeast rescue
CCOC(=O)C1=C(C)NC(C)=C(C(=O)OC)[C@H]1c1cccc([N+](=O)[O-])c1 | / | 1% | / | /
O=C(OCc1ccccc1Cl)c1cccnc1Cl | 13% | 0% | i | i
Cc1[nH]c2ccccc2c1/C=N/NC(=O)c1cccc([N+](=O)[O-])c1 | 0% | -2% | i | i
O=[N+]([O-])c1ccc(Nc2cccc(F)c2)nc1 | 13µM* | 1% | i | i
Fc1ccc(-c2csc(Nc3ccccn3)n2)cc1 | 11µM* | -18% | i | i
COCCCn1c(N)c(-c2nc3ccccc3n2C)c2nc3ccccc3nc21 | -8% | 0% | i | i
CCCCn1c(N)c(N(CCOC)C(=O)c2oc3ccc(Br)cc3c2C)c(=O)[nH]c1=O | 2% | -3% | i | 16µM*
Cc1ccc(Cl)cc1N1CCN(C(=O)C2(S(=O)(=O)c3ccc(Cl)cc3)CC2)CC1 | 25% | 8% | i | i
O=C1C=C(c2ccccc2)C[C@@H](c2ccc(Cl)cc2)C1 | 20µM* | 8% | i | i
COc1ccccc1N1CCN(C(=O)c2oc3cc(C)cc(C)c3c2C)CC1 | 22µM* | 1% | i | ?
O=C(CCl)N(Cc1ccccc1)c1ccccc1 | 20µM* | -13% | i | i
COc1cccc(-c2nc(N3CC(C)CC(C)C3)c3ccccc3n2)c1O (configuration not stated) | 13µM* | 7% | i | i
Cc1occc1C(=O)Nc1cccc(Cl)c1Cl | 11µM* | -6% | i | i
Cc1nc(N2CCCCC2)sc1C(=O)c1ccc(SCCO)c([N+](=O)[O-])c1 | 35µM* | 26% | i | i
COc1ccc(-c2cc(C(F)(F)F)nc(S(C)(=O)=O)n2)cc1 | 13µM* | 7% | i | i
Cc1cccc(N2CC(C(=O)Nc3nnc(SCC(=O)N4CCOCC4)s3)CC2=O)c1 (configuration not stated) | -11% | -10% | i | 18µM*
NC(=O)Nc1ccc(C(=O)OCC(=O)c2c[nH]c3ccccc23)cc1 | -13% | -2% | i | i
CCC(=O)Oc1c(Sc2ccc(C)cc2)c(C)nn1-c1ccccc1 | 30% | / | i | i
CC1CCN(CCNC(=O)CCS(=O)(=O)c2ccc(Br)cc2)CC1 | -7% | -1% | i[9.22 µM] | i
COc1cccc(C2CC(c3c(F)cccc3Cl)n3nc(N)nc3N2)c1 (configuration not stated) | 7% | 3% | ? | i
O=C1OC(/C(=C\Nc2ccccc2)[N+](=O)[O-])c2ccccc21 (configuration not stated) | 1% | 16µM* | i | i
Oc1ccccc1N1CCN(c2nnnn2-c2ccccc2)CC1 | 15% | -2% | i | i
O=C(/C=C/C(Cl)(Cl)Cl)Nc1ccc(Cl)cc1 | ? | -25% | i | /
O=S(=O)(c1ccccc1)N1CCN=C1SCc1c(F)cccc1Cl | 11µM* | 7% | i | /
CC(C)CC(=O)Nc1ccccc1N1CCCC1 | -18% | -11% | i | /
Cn1c(=O)c2c(nc(CN3CCN(C(=O)c4ccco4)CC3)n2CC(N)=O)n(C)c1=O | 15% | 0% | i | i
O=[N+]([O-])c1ccc(/C=N/NC(=S)Nc2ccccc2F)o1 | 13µM* | 9% | i | i
